RORgamma inh: qHTS for inhibitors of ROR gamma transcriptional activity. Drosophila S2 Gal4-RORgamma UAS-luciferase reporter, 20 h. Potency, µM (series often up to 53.6 µM), inactives show at the highest dose activity change, negative = inhibition, usual class: inhibitors. hit rate 5.4% among 310,000. AID 2551, 2010; also: nearly all actives have a fitted effect of over 60% in size
Target sequence (P51450 whole entry, looked up, the tested form may be a part): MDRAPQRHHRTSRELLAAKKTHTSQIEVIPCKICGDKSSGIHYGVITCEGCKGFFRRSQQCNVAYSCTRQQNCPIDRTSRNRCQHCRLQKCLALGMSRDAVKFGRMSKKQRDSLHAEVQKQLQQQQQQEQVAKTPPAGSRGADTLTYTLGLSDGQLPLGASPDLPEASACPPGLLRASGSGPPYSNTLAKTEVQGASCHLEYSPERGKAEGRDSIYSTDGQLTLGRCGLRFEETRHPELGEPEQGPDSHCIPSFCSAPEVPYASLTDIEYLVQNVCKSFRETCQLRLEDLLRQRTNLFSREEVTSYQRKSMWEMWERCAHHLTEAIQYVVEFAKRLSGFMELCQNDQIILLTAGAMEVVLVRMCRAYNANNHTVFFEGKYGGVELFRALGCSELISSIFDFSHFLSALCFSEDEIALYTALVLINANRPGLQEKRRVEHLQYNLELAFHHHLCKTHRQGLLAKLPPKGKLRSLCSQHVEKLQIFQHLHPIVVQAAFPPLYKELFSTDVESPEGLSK
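A Gal4/UAS one-hybrid system in insect cells: metallothionein-promoter Gal4–ROR gamma fusion plus Photinus luciferase reporter. Copper sulfate 700 uM final, 20 hr ambient incubation, luminescent detection after 10 min with reagent.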
TDP1 block: qHTS Assay for Inhibitors of Tyrosyl-DNA Phosphodiesterase (TDP1) | Tyrosyl-DNA phosphodiesterase 1 (Homo sapiens), Q9NUW8 | recombinant TDP1, AlphaScreen DNA substrate cleavage | Potency, µM (top dose mostly 130 µM), inactives show top-dose activity change, negative = inhibition, usual class: inhibitors | hit rate 0.28% among 350,000; also: nearly all actives have a fitted effect of over 40% in size
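Compounds were preincubated with Tdp1 (1 nM final) for 15 min at room temperature before substrate (15 nM final) started a 5 min reaction; beads (10 ug/ml final) were then added for 10 min before AlphaScreen detection.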
DT40 TDP1 no CPT: qHTS for Inhibitors of human tyrosyl-DNA phosphodiesterase 1 (TDP1): qHTS in cells in absence of CPT; hit rate 15% among 420,000; Potency, µM (top dose mostly 46.2 µM), for the others: at the top dose activity change, negative = growth inhibition, hits mostly inhibitors; DT40 Tdp1-/- hTDP1 cells, no CPT, ATP luminescence, 48 h; also: nearly all actives have a fitted effect of over 55% in size
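Stably hTDP1-transfected Tdp1-null chicken DT40 cells were treated with library compounds minus camptothecin and grown for at least 48 hr at 37 °C, after which cellular ATP was quantified by luminescence.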
Gal4-VP16 FLuc: VP16 counterscreen qHTS for inhibitors of ROR gamma transcriptional activity; Drosophila S2 Gal4-VP16 UAS-luciferase, luminescence, 20 h; hit rate 3.5% among 310,000; Potency, µM (doses to about 53.6 µM), without a hit: at the highest dose activity, negative = inhibition, most hits filed as inhibitors; AID 2546, 2010;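 also: Gal4-VP16 expression switched on by copper sulfate through the metallothionein promoter; nearly all actives have a fitted effect of over 50% in size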
TDP1 cell CPT: qHTS for Inhibitors of human tyrosyl-DNA phosphodiesterase 1 (TDP1): qHTS in cells in presence of CPT. chicken DT40 Tdp1-/-;hTDP1 cells + 20 nM CPT, ATP luminescence, 48 h. Potency, µM (series often up to 46.2 µM), inactives show at the top dose activity change, negative = growth inhibition, usual class: inhibitors. hit rate 12% among 420,000; also: nearly all actives have a fitted effect of over 55% in size
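Chicken DT40 Tdp1-/- cells complemented with human TDP1, 400 cells/well, exposed to compounds plus 20 nM camptothecin for at least 48 h at 37 C; viability read as ATP content by CellTiter-Glo luminescence.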
* = called active by the depositor; ? = inconclusive; · = no result shown; [ ] = remark or other dose. The list is not random: actives were taken first. Their share in the collection is about 19%. Calls follow the shape of the dose curve; as a rule, active = well fitted curve in the direction sought with a large enough effect; inconclusive = small, poorly fitted or top-dose-only effect, or another doubt; inactive = no such curve, though single readings can be large; an effect the other way counts as inactive or inconclusive. % is scaled to controls: 0 for no effect and ±100 for the full control effect; potency is read from the fitted curve at half-maximal effect.

SMILES	RORgamma inh	TDP1 block	DT40 TDP1 no CPT	Gal4-VP16 FLuc	TDP1 cell CPT
O=C(O)[C@@H]1Cc2[nH]cnc2C(c2cccnc2)N1 (some centres undefined)	-24.9%	10.0%	3.5%[9.04 µM]	0.5%	10.5%[9.04 µM]
COC(=O)c1cn(S(=O)(=O)c2ccccc2)c2ccccc12	-22.4%	·	25.9µM*	-7.4%	?
Oc1ccc2c3c1OC1C(O)CC[C@@]4(O)[C@@H](C2)N(CC2CCC2)CC[C@]314 (some centres undefined)	6.1%	5.8%	·	-4.2%	·
ClCCN(CCCl)c1ccc(-n2cnc3c(Cl)ncnc32)cc1	·	·	6.51µM*	·	6.51µM*
CN1CCCC2(CCN(C(=O)c3ccco3)CC2)C1	7.0%	·	-1.2%	3.5%	15.2%
CC(C)(C)CC(C)(C)c1ccc(O)cc1	-27.3%	·	21.7µM*	?	13.7µM*
CCC(=Nc1cc(OC)ccc1OC)c1c(O)[nH]c(=O)[nH]c1=O	1.8%	1.0%	-23.7%	-7.2%	-26.7%
CCOC(=O)[C@]12Cc3c(cc(OC)c(OC)c3OC)[C@H]1N(C(C)C)C(=O)c1cc(OC)ccc12	·	·	7.31µM*	·	9.2µM*
COC(=O)C1=CO[C@@H](C)[C@@H]2CN3CC[C@@]4(C(=O)Nc5ccccc54)[C@@H]3C[C@H]12	35.3%	-1.3%	3.3%	-4.4%	24.1%
CCN(CC)C(=O)c1ccc(NC(=O)Cn2nc(C)c3ccccc3c2=O)cc1	17.0%	-4.4%	-7.9%	-5.1%	-23.9%
COc1ccc(-n2nnnc2C(c2ccccc2)N2CCC(n3c(=O)[nH]c4ccccc43)CC2)cc1 (centres undefined)	·	·	14.6µM*	·	16.4µM*
CCC(C)N1Cc2ccccc2C1=N (centres undefined)	-30.7%	3.8%	-1.4%	-7.4%	1.9%
COc1ccc(-c2noc(=O)n2Cc2cc(C)ccc2C)cc1	4.1%	2.8%	23.1µM*	1.8%	?
O=P1(NC2CCCC2)COc2ccccc2OC1	?	-4.2%	6.5%	-10.3%	1.5%
CCCCCC[N+](=O)[O-]	-6.1%	0.8%	3.8%	2.8%	1.2%
CN1CCN(c2cc(N3CCCC3)c([N+](=O)[O-])cc2F)CC1	6.2%	4.0%	?	-6.5%	-25.6%
CCOc1ccc(Oc2nc(NCC(C)C)nc(N(C)C)n2)nn1	0.1%	-13.6%	?	-17.7%	-22.0%
ClC1=C(Cl)C(Cl)(C2(Cl)C(Cl)=C(Cl)C(Cl)=C2Cl)C(Cl)=C1Cl	8.91µM*	-6.2%	·	7.08µM*	·
Cc1cccc(C)c1-n1nnnc1C(c1cc2ccccc2o1)N1CCC(n2c(=O)[nH]c3ccccc32)CC1 (centres undefined)	·	·	1.3µM*	·	1.46µM*
NCCNc1ccc([N+](=O)[O-])c2cccnc12	-34.8%	7.6%	20.6µM*	3.9%	?
CCCCCCCCC(c1nc2cc(C)c(C)cc2[nH]1)n1c(=O)c(-c2ccccc2Br)nc2ccccc21 (centres undefined)	·	·	?	·	-23.2%
Cc1ccc2c(c1)c(=O)c1c3n2CCN(CC2CO2)C3CC1 (centres undefined)	27.9%	-6.1%	?	28.5%	18.4µM*
COc1ccc(C(c2nnnn2-c2c(C)cccc2C)N2CCC3(CC2)C(=O)NCN3c2ccccc2)cc1 (centres undefined)	·	·	20.6µM*	·	14.6µM*

Source: PubChem
